Assay results taken from PubChem BioAssay (NCI).
The panel holds about 79,000 compounds, 15% with a hit somewhere; the sample as a whole holds those more often. Cut-off read from the data, not from the text of the source: active = growth inhibition above about 70%; inactive = the rest.

What was measured:
[1] = NCI Yeast Anticancer Drug Screen. Data for the rad50 strain (AID 155);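 note: 0% = growth of vehicle-only cultures of the same strain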; details: S. cerevisiae rad50 strain growth inhibition; at 50.0 µM; hits give high values
Summary of the method: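 Genetically altered yeast (DNA repair pathway); compound treatment; growth inhibition vs vehicle ctrl.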

[2] = NCI Yeast Anticancer Drug Screen. Data for the mec2-1 strain (AID 157); details: S. cerevisiae mec2-1 strain, at 50.0 µM, hits give high values
Summary of the method: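 Yeast mec2-1 mutant treated with compound. Readout: growth inhibition vs vehicle controls.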

[3] = NCI Yeast Anticancer Drug Screen. Data for the sgs1 mgt1 strain (AID 161);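 note: 0% = growth of cultures given vehicle only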; details: S. cerevisiae sgs1 mgt1 strain, at 50.0 µM, hits give high values
Summary of the method: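 Genetically altered yeast, compound exposure, growth inhibition relative to vehicle.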

[4] = NCI Yeast Anticancer Drug Screen. Data for the cln2 rad14 strain (AID 165);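 note: 0% = growth equal to vehicle treated cultures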; details: S. cerevisiae cln2 rad14 strain, at 50.0 µM, hits give high values
Summary of the method: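 cln2 rad14 yeast strain; compound exposure; growth inhibition read vs vehicle controls.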

[5] = NCI Yeast Anticancer Drug Screen. Data for the bub3 strain (AID 167); details: S. cerevisiae bub3 mutant strain, at 50.0 µM, hits give high values
Summary of the method: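 Yeast carrying a defined mutation is treated with each compound, and growth is compared with that of vehicle-exposed cells to give inhibition.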

[6] = NCI Yeast Anticancer Drug Screen. Data for the mlh1 rad18 strain (AID 175); details: S. cerevisiae mlh1 rad18 strain growth inhibition; at 50.0 µM; hits give high values
Summary of the method: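 Yeast w/ defined DNA-repair lesions; compound exposure; growth vs vehicle controls → % inhibition.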

Measured: growth inhibition

COc1ccc(NC(=S)N(CCC#N)C2CCCCC2)cc1
inactive: [1] -1.1% | [2] -24.3% | [3] -3% | [4] 16.8% | [5] -1.5% | [6] -4.05%

CCN(CC)CCOc1c(C)cccc1C
inactive: [1] -5.15% | [2] 3.45% | [3] -13.1% | [4] -14.2% | [5] 12.1% | [6] -2%

CC1=Nc2c([nH]c(=S)[nH]c2=O)NC(c2c(Cl)cccc2Cl)C1 (stereo unspecified)
inactive: [1] 3.9% | [2] 11.6% | [3] 14.2% | [4] -4.5% | [5] -4.5% | [6] 34.6%

Nc1ncc2[nH]c(I)nc2n1
inactive: [1] 16.9% | [2] 19.9% | [3] 0.65% | [4] 0.7% | [5] 40.2% | [6] 26.4%

C[Si](C)(C)c1ccc(C(=O)O)cc1
inactive: [1] 7.3% | [2] 12.6% | [3] -3.35% | [4] 3.2% | [5] -18.3% | [6] 10.2%

CC1(c2ccc3cccc(F)c3c2)OC(=O)c2ccccc21 (stereo unspecified)
inactive: [1] 2% | [2] 1.65% | [3] -2.95% | [4] -68.8% | [5] -4.25% | [6] -12.7%

CC/C(=N/Nc1cn[nH]c(=O)c1Cl)c1ccccc1
inactive: [1] 4.6% | [2] -0.6% | [3] -0.5% | [4] -35.6% | [5] 19% | [6] -1.5%

Nc1c(S(=O)(=O)O)cc(Nc2cccc(S(=O)(=O)/C=C/S(=O)(=O)O)c2)c2c1C(=O)c1ccccc1C2=O
inactive: [1] 8.4% | [2] -28.9% | [3] -1.2% | [4] -2.45% | [5] 0.85% | [6] -14.2%

COc1ccc2[nH]c(C(F)(F)F)cc(=O)c2c1
inactive: [1] 9.4% | [2] 11.7% | [3] 5.2% | [4] -7.95% | [5] 4.65% | [6] 14.8%

CC1(C)CC(C)(C)CC(O)(C2(O)CC(C)(C)CC(C)(C)C2)C1
inactive: [1] -0.95% | [2] 0.35% | [3] -2.7% | [4] -3% | [5] -5.4% | [6] 9.2%

COC(=O)N1CCc2c(nc(N(C)CCO)[nH]c2=O)C1
inactive: [1] -0.55% | [2] -20.5% | [3] -47.2% | [4] -3.8% | [5] -30.1% | [6] -30.6%

Nc1ccc2cc3ccccc3cc2c1
inactive: [1] 12.6% | [2] -20.6% | [3] 1.95% | [4] -18% | [5] 7.35% | [6] 25%

CCS(=O)CCC(N)C(=O)O (stereo unspecified)
inactive: [1] -9.7% | [2] -20.1% | [3] 1.65% | [4] -19.6% | [5] 5.7% | [6] -3.6%

CCCCCCCCC(Cl)C(Cl)CCCCCCCC(=O)OC (stereo unspecified)
inactive: [1] -30.2% | [2] -33% | [3] -20.3% | [4] -13.8% | [5] -5.15% | [6] -22.1%

O=C(O)c1cc2cc(S(=O)(=O)O)ccc2cc1O
inactive: [1] 4% | [2] -0.95% | [3] -6.9% | [4] -25.2% | [5] -11.8% | [6] 30.4%

Cc1cc(Cl)cc(CN(Cc2ccccc2)Cc2cc(Cl)cc(C)c2O)c1O
inactive: [1] 1.3% | [2] -3.55% | [3] 18.2% | [4] 25.7% | [5] 2% | [6] -6.8%

CN(C)c1ccc(/C=C/c2ccccc2)cc1
inactive: [1] -3.6% | [2] -6.15% | [3] -8.95% | [4] -15.1% | [5] -16.2% | [6] 1.55%

C#CCOc1ccc(C(F)(F)F)cc1
inactive: [1] -8.1% | [2] -15.4% | [3] -1.6% | [4] -17.4% | [5] 15.4% | [6] -2.05%

COC(=O)c1ccc(/C=C2\Oc3ccccc3C2=O)cc1
inactive: [1] -54.1% | [2] -62.2% | [3] -39% | [4] -8.5% | [5] -22.9% | [6] -44.5%

CC(=O)OCC1OC(n2cnc3c(N)ncnc32)CC1OC(C)=O (stereo unspecified)
inactive: [1] -1.7% | [2] -1.75% | [3] -1.25% | [4] -47.5% | [5] 15.5% | [6] -18.6%

COc1cc(C2(C)SCCCS2)cc(OC)c1OC
inactive: [1] -10.9% | [2] -8.1% | [3] -4.05% | [4] 0.2% | [5] 25.8% | [6] -15.3%

Cc1ccc(C(C)C)cc1NC(=O)/C=C/c1ccccc1
inactive: [1] 10.2% | [2] 36% | [3] 36.6% | [4] -15.2% | [5] 23.9% | [6] 55%

Cc1cn(C2CC(O)C(CO)C2C)c(=O)[nH]c1=O (stereo unspecified)
inactive: [1] -7.45% | [2] -11.8% | [3] -17.2% | [4] 5.4% | [5] -11.8% | [6] -24.9%

CCN(CC)CCOC(=O)c1ccc(N=NC2Sc3nc4ccccc4n3C2=O)cc1 (stereo unspecified)
inactive: [1] 27.9% | [2] 20.2% | [3] 15.9% | [4] 14.4% | [5] 6.8% | [6] 27.8%

O=C1OC(c2ccc([N+](=O)[O-])cc2)=N/C1=C\c1ccc(Cl)c(Cl)c1
inactive: [1] 31.9% | [2] 21.8% | [3] 43.6% | [4] 28.1% | [5] 25.2% | [6] 46.2%

C=CCOc1ccc(Cl)cc1Br
inactive: [1] -1.8% | [2] -4.6% | [3] -2.65% | [4] -46.6% | [5] -3.35% | [6] -7.8%

OC(CCl)CN1CCN(CC(O)CCl)CC1 (stereo unspecified)
inactive: [1] -3.05% | [2] 12.3% | [3] 2.55% | [4] 13.5% | [5] -9.55% | [6] -24.8%

CCOC(=O)Nc1ccn(C2OC(COC(C)=O)C(OC(C)=O)C2OC(C)=O)c(=O)n1 (stereo unspecified)
inactive: [1] 19.9% | [2] -11.4% | [3] 15.1% | [4] -46.4% | [5] -1.9% | [6] 8.3%

CCC(=O)C(CC)c1ccccc1 (stereo unspecified)
inactive: [1] 9.25% | [2] -8% | [3] -4.8% | [4] 2.2% | [5] 4.4% | [6] 4.55%

CCCCC1(C=O)NC(=O)N(C)C1=O (stereo unspecified)
inactive: [1] 5% | [2] 2.35% | [3] -10.8% | [4] 5.6% | [5] 7.2% | [6] -9.35%

NC(CSSCC(NC(=O)CNC(=O)OCc1ccccc1)C(=O)O)C(=O)O (stereo unspecified)
inactive: [1] -13.3% | [2] -38% | [3] -11.2% | [4] -62.8% | [5] -1.05% | [6] 2%

O=C(COc1ccccc1)Nc1ccc(C(=O)O)cc1
inactive: [1] -2.95% | [2] -3.6% | [3] -3.35% | [4] 1.85% | [5] 22.1% | [6] 25.3%

C/C(=N\O)c1cccc[n+]1Cc1ccccc1
inactive: [1] 12.2% | [2] 12.7% | [3] -15.8% | [4] -21.6% | [5] 17.8% | [6] -3.6%

CNc1c(C)cc(C#N)cc1C
inactive: [1] 7.45% | [2] 1.25% | [3] -10.6% | [4] 0.2% | [5] -4.7% | [6] -5.4%

CC1(C)OP2(O)(OC(C)(C)c3ccccc32)c2ccccc21
inactive: [1] 31.1% | [2] 5.6% | [3] 12.3% | [4] 1.8% | [5] 6.85% | [6] 24.1%

Cn1cnc([N+](=O)[O-])c1Sc1nc(N)nc2c1ncn2C1OC(CO)C(O)C1O (stereo unspecified)
inactive: [1] -9.3% | [2] 20.3% | [3] 15.6% | [4] 25.1% | [5] 14.2% | [6] -8.5%

NC(=O)C1C(=O)NC(=O)C1=O (stereo unspecified)
inactive: [1] -21.5% | [2] -17.9% | [3] -8.75% | [4] -7.7% | [5] -9.75% | [6] -22.4%

NC(CSSCC(N)=NC1CCCCC1)=NC1CCCCC1
inactive: [1] 6.5% | [2] 3.4% | [3] 13% | [4] 7.35% | [5] -1.45% | [6] 20%

CN(C)CCOC(=O)Nc1ccccc1C(F)(F)F
inactive: [1] 16.1% | [2] -8.1% | [3] 17.1% | [4] 21.8% | [5] 19.8% | [6] 12.2%

COc1ccc(/C=C2\NC(=O)NC2=O)cc1Br
inactive: [1] 11.8% | [2] 10.4% | [3] 2.65% | [4] 7% | [5] 9.1% | [6] 8.5%

CO/N=C1\C(C)(C)C(C)(C)C(C)(C)C1(C)SS(=O)(=O)O (stereo unspecified)
inactive: [1] 23.6% | [2] 19.1% | [3] 12.6% | [4] 17.6% | [5] 20.8% | [6] 29.9%
